TRHR PAM = allosteric enhancers of human TRH receptor. P34981. TRHR cells, fluo-8 calcium fluorescence, EC20 TRH enhancement. enhancement, % at 2 µM. 0.66% of 360,000 active. AID 493056; in the data active means enhancement above about 30%; further: 0% is about no effect
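TRHR-expressing cells loaded with fluo-8 calcium dye were read kinetically (ex 480/em 530) during compound addition, then stimulated with an EC20 of TRH (10 nM final). Enhancement of the Gq-mediated intracellular calcium response was scored.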
TRHR agonist = activates the human TRH receptor | AID 493084 | activation, % at 2 µM | P34981 | 0.18% of 360,000 active | TRHR cells, calcium flux fluo-8, FDSS agonist mode; further: 0% is about no effect
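Fluo-8-loaded TRHR cells; 10 s baseline, compound added, kinetic Ca2+ fluorescence read 1/s, agonist mode.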
D1 PAM = human D1 dopamine receptor positive modulation; HEK293 TREx D1 cells, calcium flux, dopamine EC20 potentiation; potentiation, % at 10 µM; 0.036% of 360,000 active; AID 504651; in the data active means potentiation above about 30%; further: 0% is about no effect
Target sequence (P21728 whole entry, looked up): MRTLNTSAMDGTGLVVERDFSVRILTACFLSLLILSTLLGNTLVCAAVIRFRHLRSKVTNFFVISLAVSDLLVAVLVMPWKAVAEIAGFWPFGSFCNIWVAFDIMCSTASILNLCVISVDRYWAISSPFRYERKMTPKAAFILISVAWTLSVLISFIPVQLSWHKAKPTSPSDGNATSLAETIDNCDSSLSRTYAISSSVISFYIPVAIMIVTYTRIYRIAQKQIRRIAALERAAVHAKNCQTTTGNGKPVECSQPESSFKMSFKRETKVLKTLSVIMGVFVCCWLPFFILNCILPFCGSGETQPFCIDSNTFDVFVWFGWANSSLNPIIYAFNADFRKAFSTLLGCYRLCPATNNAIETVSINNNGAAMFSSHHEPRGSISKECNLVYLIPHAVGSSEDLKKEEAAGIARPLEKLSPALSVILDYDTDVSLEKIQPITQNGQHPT
D1 ag = activates the human D1 dopamine receptor; P21728; HEK293 T-REx D1 cells, calcium flux, agonist mode; activation, % at 2 µM; 1% of 360,000 active; AID 504660; further: 0% is about no effect
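Agonism was scored from calcium flux recorded over 180 s (1 read/s) after pintool compound addition, following a 10-cycle baseline. Cells were inducible force-coupled HEK293 TREx D1, plated overnight at 30 C and loaded with no-wash calcium dye.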
D1 antag = human D1 dopamine receptor antagonism. P21728. HEK293 TREx D1 cells, calcium flux, dopamine EC80; stronger effect = lower value. activity change, negative = inhibition, % at 10 µM. 3.2% of 360,000 active. AID 504652; in the data active means activity change below about -30%; further: on the % scale 0 is the no-effect control and ±100 the full control effect
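Tetracycline-induced HEK293 T-REx cells with force-coupled D1 receptor were loaded with a no-wash calcium dye. Compound was added after a 10 s baseline and read kinetically for 180 s; EC80 dopamine was then added and calcium flux followed another 180 s.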
Starred values were filed as active, the others as inactive; . = no result shown; ! = not active in a repeat. Shown are actives, neighbours in structure and some others; about 4.7% of the full set was active somewhere. Unless noted, no stated cut-off is given here; in the data, active means activation above about 30%; inactive means the rest.

SMILES | TRHR PAM | TRHR agonist | D1 PAM | D1 ag | D1 antag
O=C(NCc1ccc2c(c1)OCO2)c1ccc(CS(=O)(=O)c2ccc(Br)cc2)o1 | 6 | -1 | . | 36* | -25
O=S1(=O)c2ccccc2N(Cc2ccccc2Cl)c2ccccc21 | 7 | -1 | -1 | 12 | -2
Cc1ccc(-c2nc(CN3CCCC(C(=O)N4CCOCC4)C3)c(C)o2)cc1 (stereo not given) | -2 | -1 | 0 | 0 | -34*
CCN1CCN(c2ccc(NC(=O)CCc3c(C)nc4c(-c5ccccc5)c(C)nn4c3C)cc2)CC1 | 1 | -1 | -10 | 4 | -84*
Cc1ccc(CN2CCN(CC(=O)NC(C)c3ccc4c(c3)OCCO4)C2=O)cc1 (stereo not given) | -6 | 0 | . | 44* | -11
CC(=O)N1N=C(c2ccccc2)CC1c1cccs1 (stereo not given) | -3 | -1 | -6 | 2 | 10
Cc1cc(OCc2cc(C(=O)N(C)C3CCOCC3)no2)cc(C)c1Cl | 0 | 0 | -5 | 15 | -6
COc1ccc(N2CCN(C(=S)Nc3ccccc3)CC2)cc1 | -4 | 0 | 11 | -2 | -11
Fc1ccc(-c2cc(C(F)(F)C(F)F)[nH]n2)cc1 | 5 | 17 | -15 | 64* | -48*
COc1ccc(/C=C\c2onc(C)c2S(=O)(=O)N2CCC(C(=O)Nc3cccc(OC)c3)CC2)cc1 | 11 | -2 | 0 | 10 | -1
O=C(COc1cccc(C(F)(F)F)c1)N1CCN(c2ccccc2O)CC1 | -4 | 0 | -6 | 12 | -34*
O=C1/C(=C\c2ccco2)SC(=S)N1c1ccc(O)cc1 | 3 | 0 | -2 | 3 | -31*
COc1ccc(Nc2oc(-c3cccs3)nc2C#N)cc1 | -6 | -1 | -10 | 2 | -43*
Fc1ccccc1-c1nnc2ccc3ccccc3n12 | 36* | 0 | -1 | 1 | -3
COc1ccccc1N(CC(=O)NCCSCc1ccc(Cl)cc1)S(C)(=O)=O | 3 | 0 | -7 | 6 | -58*!
CCN(CC)C(=O)Cn1cc(C(=O)C(=O)NCCCN2CCOCC2)c2ccccc21 | -1 | 0 | 0 | 2 | -34*
Cc1ccccc1NC(=O)Cn1c(=O)n(CCCC(=O)NCc2ccc3c(c2)OCO3)c(=O)c2ccccc21 | 3 | -1 | 1 | -1 | -8
O=C(Nc1ccc(Cl)cc1)c1cc2c(cc1O)[nH]c1ccccc12 | -8 | 3 | -10 | 19 | -38*
Cc1[nH]n(C2=NCCS2)c(=O)c1N=Nc1cccc(C(F)(F)F)c1 | -5 | 7 | -4 | 62* | 5
Cc1ccc(S(=O)(=O)N(CC(=O)O)Cc2ccco2)cc1 | -4 | 1 | 26 | 2 | 6
COc1ccc(NC(=O)c2ccc3c(=O)n4nc(Nc5ccccc5C)sc4nc3c2)cc1Cl | 9 | 0 | 0 | 1 | -2
O=C(CSc1ncnc2c1cnn2CCO)Nc1cccc(C(F)(F)F)c1 | 31* | 0 | -6 | 26 | 7
CCCCn1cc(S(=O)(=O)c2ccc(CC)cc2)c(=O)c2cc(F)c(N3CCCC(C)C3)cc21 (stereo not given) | 39* | -1 | 0 | 2 | 17
Cc1ccc(CNC(=O)c2cc3c(s2)-c2c(C)cccc2OC3)cc1 | -2 | 1 | -8 | 4 | -14
Cc1cc(C)cc(NC(=O)Cc2noc3ccccc23)c1 | -3 | 1 | -2 | -1 | -63*
SMILES | TRHR PAM | TRHR agonist | D1 PAM | D1 ag | D1 antag
O=C(O)CN1C(=O)/C(=C/c2ccc(-c3cccc(Cl)c3)o2)SC1=S | 32* | 2 | 10 | 5 | 13
CCOC(=O)c1nn(-c2ccc(C)cc2)c(=O)cc1OCC(=O)Nc1cc(C)ccc1OC | 10 | 0 | -6 | 5 | -42*
CN(CC(=O)NC(=O)NCc1ccccc1)Cc1ccc(Cl)cc1 | 9 | 0 | -4 | 1 | 2
COc1cc(-c2noc(-c3cc4cccc(C)c4oc3=O)n2)cc(OC)c1OC | 6 | -1 | -4 | 1 | 5
CC(O)c1nc2ccccc2n1CCOc1ccccc1 (stereo not given) | 15 | -1 | 1 | 43* | -46*
O=[N+]([O-])c1ccc(O)c(/C=N/NC(=S)Nc2ccc(Cl)cc2Cl)c1 | -14 | 1 | -12 | 12 | -40*
O=C(COC(=O)CNC(=O)c1cccc([N+](=O)[O-])c1)Nc1nc2ccccc2s1 | -3 | 0 | -8 | 3 | -8
CCC(=O)Nc1sc2c(c1C(N)=O)CCN(Cc1ccccc1)C2 | -3 | 39* | 1 | 166* | -11
Cc1ccc(C(=O)NC(=S)N(C)C2CCCCC2)cc1 | -1 | 0 | 9 | 0 | -41*
CCC(=O)N1CCc2cc(S(=O)(=O)NC(CC(C)C)C(=O)NCc3cccc(OC)c3)ccc21 (stereo not given) | -7 | -1 | 0 | 1 | 8
Cc1ccc(/C=C/C(=O)N2CCC(c3nc4ccccc4o3)CC2)cc1 | -3 | 0 | -1 | 1 | -8
CCOC(=O)c1c(NC(=O)C2COc3ccccc3O2)sc2c1CCN(Cc1ccccc1)C2 (stereo not given) | -1 | 5 | -7 | 7 | -12
COc1ccc(C(=O)N2CCCCC2CCN2CCOCC2)cc1 (stereo not given) | 6 | 0 | 1 | 1 | -9
Cc1ccc(/C=C/C(=O)N2CCCC(C)C2)cc1 (stereo not given) | -1 | 0 | -2 | 1 | -3
O=C(COc1ccccc1Cl)N1CCc2ccccc2C1 | -5 | 0 | 1 | 2 | 10
COc1ccc(-c2nnc3sc(CN4C(=O)c5ccccc5C4=O)nn23)cc1 | 36* | 0 | 2 | 4 | -5
O=c1[nH]c(CN2CCN(c3ccccc3)CC2)nc2ccccc12 | 1 | 0 | -7 | 3 | 6
COc1ccc(CCNC(=O)c2cc3sccc3n2Cc2ccc(Cl)cc2)cc1OC | 0 | 1 | -5 | 8 | -7
O=C(NC1CCCCC1)c1sc(=S)n2c1[nH]c(=O)c1ccccc12 | -4 | 3 | -6 | 29 | -19
COc1ccc(NC(=O)c2ccc(-n3cccn3)c([N+](=O)[O-])c2)cc1 | -2 | -1 | -5 | 6 | -4
COc1cccc2c1C(=O)c1ccc3ccccc3c1C2=O | 1 | 0 | -2 | 1 | -35*
COc1ccc(S(=O)(=O)n2nc(C)c(S(=O)(=O)N3CCC(C)CC3)c2C)cc1C | 3 | 0 | 0 | 3 | -23
